Compound activity from PubChem.
In the library only some 8% were active in any assay of this set; here they are far more common.
TSHR antag = blocks TSH signaling through the human TSH receptor; AID 504810; 330,000 tested, 0.2% active; activity change, negative = inhibition, % at 11.5 µM; TSHR-expressing cells, TSH-stimulated cAMP HTRF, 2 h; stronger effect = lower value;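 active means activity change below a set negative limit, meaning inhibition stronger than a set level, cut at about -70% in these data; inconclusive means activity change between two set negative limits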
Target sequence (P16473 whole entry, looked up): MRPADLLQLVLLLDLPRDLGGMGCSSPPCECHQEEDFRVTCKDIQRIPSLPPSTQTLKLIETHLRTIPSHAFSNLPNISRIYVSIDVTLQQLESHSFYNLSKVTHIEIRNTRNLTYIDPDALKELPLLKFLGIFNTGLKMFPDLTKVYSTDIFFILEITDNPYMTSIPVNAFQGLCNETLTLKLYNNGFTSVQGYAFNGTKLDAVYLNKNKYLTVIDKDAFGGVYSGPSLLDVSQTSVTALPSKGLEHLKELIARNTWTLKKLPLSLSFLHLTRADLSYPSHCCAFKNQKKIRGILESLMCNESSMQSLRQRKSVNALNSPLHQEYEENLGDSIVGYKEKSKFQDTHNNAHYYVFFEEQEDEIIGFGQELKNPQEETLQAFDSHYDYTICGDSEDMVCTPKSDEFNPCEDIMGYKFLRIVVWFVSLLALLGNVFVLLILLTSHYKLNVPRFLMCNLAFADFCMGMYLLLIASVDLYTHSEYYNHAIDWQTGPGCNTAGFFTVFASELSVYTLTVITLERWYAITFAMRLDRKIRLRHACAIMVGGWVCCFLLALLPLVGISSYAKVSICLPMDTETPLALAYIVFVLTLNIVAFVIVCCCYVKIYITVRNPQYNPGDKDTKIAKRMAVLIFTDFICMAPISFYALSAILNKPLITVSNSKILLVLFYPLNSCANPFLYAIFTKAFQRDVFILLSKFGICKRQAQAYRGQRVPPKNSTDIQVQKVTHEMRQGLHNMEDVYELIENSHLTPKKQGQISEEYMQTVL
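Competitive HTRF cAMP read-out (cryptate anti-cAMP antibody, cAMP-d2; 30 min, room temperature) in freshly harvested TSHR cells. Compounds added before TSH at EC80 (4nM final), followed by 2 hours' incubation at 37 deg C.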
RORgamma inh = blocks mouse ROR gamma transcriptional activity. 310,000 tested, 5.4% active. Drosophila S2 Gal4-RORgamma UAS-luciferase reporter, 20 h. Potency, µM (doses to about 53.6 µM), for the others: top-dose activity change, negative = inhibition, most hits filed as inhibitors. AID 2551; further: potency means the concentration at half of the fitted maximal effect; nearly all actives have a fitted effect of over 60% in size
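Compounds are pin-transferred onto Drosophila Schneider cells expressing a copper-inducible Gal4–ROR gamma transactivation domain fusion. After 1 hr, copper sulfate is added to 700 uM final; luciferase is read 20 hr later.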
Coupling enz = inhibits coupling enzyme system, counter-screen for aldolase hits; AID 2472; 290,000 tested, 0.67% active; coupling enzyme system counterscreen, AmpLite Red fluorescence; activity change, negative = inhibition, % at 58.2 µM, hits read low; in the data active means activity change below about -30%
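Final compound at 57.5 uM, incubated 10 min at RT with coupling enzyme reagent (glyceraldehyde-3-phosphate), then 20 min with substrate and AmpLite Red detection. Fluorescence read at 525/598 nm; tests interference with the coupling assay, not aldolase inhibition.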
Gal4-VP16 FLuc = inhibits Gal4-VP16 luciferase reporter, ROR gamma counter-screen; 310,000 tested, 3.5% active; AID 2546; Drosophila S2 Gal4-VP16 UAS-luciferase, luminescence, 20 h; Potency, µM (titrated, usually from 53.6 µM), inactives show at the highest dose activity, negative = inhibition, usual class: inhibitors;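 further: Gal4-VP16 expression switched on by copper sulfate through the metallothionein promoter; potency means the concentration at half of the fitted maximal effect; nearly all actives have a fitted effect of over 50% in size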
ELG1 DNA repair = inhibitors of ELG1-dependent DNA repair in HEK293T cells | HEK293T ELG1-luciferase reporter, luminescence, 16 h; DNA damage induced by 5-fluorouridine | Potency, µM (doses to about 46.1 µM), for the others: at the top dose activity change, negative = inhibition, hits mostly inhibitors | 330,000 tested, 2.3% active | AID 504467; further: potency means the concentration at half of the fitted maximal effect; nearly all actives have a fitted effect of over 55% in size
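DMSO vehicle served as the neutral condition. Each well held 2,000 cells given 5-fluorouridine plus compound; after 16 hr at 37 °C/5% CO2, ONE-Glo was added and luciferase measured 30 min later.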
The depositor's hits bear a star; ? = inconclusive; · = no result shown; [ ] = remark or other dose. Unless noted, the call rests on the fitted dose curve; in most records, active means well fitted curve in the direction sought with a large enough effect; inconclusive means small, poorly fitted or top-dose-only effect, or another doubt; inactive means no such curve, though single readings can be large; an effect the other way counts as inactive or inconclusive. On the % scale 0 is the no-effect control and ±100 the full control effect.

SMILES | TSHR antag | RORgamma inh | Coupling enz | Gal4-VP16 FLuc | ELG1 DNA repair
Cc1ccc2cc(CN(Cc3ccco3)C(=O)C3CCCCC3)c(=O)[nH]c2c1C | 0 | 0% | 2 | -4% | ?
O=C(Nc1cccc(-n2cnnn2)c1)C1CCCN(Cc2cccc(C(F)(F)F)c2)C1 (stereo not given) | 13 | ? | · | -27% | ?
CC(=O)N1CCc2cc(S(=O)(=O)Nc3ccc(C)cc3)ccc21 | -8 | ? | 3 | -23% | -8%
CCOc1ccc(CNC(=S)N/N=C/c2ccncc2)cc1 | 0 | 10µM* | 4 | 13µM* | 25%
O=C(CCc1nnc2ccc(NCc3ccccc3Cl)nn12)NC1CCCCC1 | 14 | -9% | -4 | -29% | 3%
O=c1c2ccccc2cnn1CCOc1ccccc1 | -3 | 4.5µM* | 0 | 4µM* | ?
Cc1ccc2c(C)nc(Nc3nc(CSc4nc5ccccc5[nH]4)cc(=O)[nH]3)nc2c1 | -45 | ? | 4 | 5.6µM* | 4.6µM*
COc1ccc(-c2csc(N3CCC(c4ccccc4)C3)n2)cc1 (stereo not given) | 3 | 11µM* | -2 | -6% | ?
CCc1ccc(NC(=S)Nc2cc(C(=O)O)ccc2N2CC3CC(C2)c2cccc(=O)n2C3)cc1 (stereo not given) | 39 | 10µM* | 2 | ? | ?
COc1ccc(N2C(C)=CS/C2=C(/C#N)c2nnc(N3CCOCC3)n2-c2ccccc2)cc1 | -3 | 13µM* | 1 | 0% | -6%
COc1cc(NC(=O)CSc2ncnc3sc4c(c23)CCC(C)C4)c(C(=O)O)cc1OC (stereo not given) | -8 | 11µM* | 3 | ? | 1%
CCN(CC)S(=O)(=O)c1ccc(N(C)C)c(NC(=O)CSCc2c(C)noc2C)c1 | 100 | 12% | · | -2% | 21µM*
COc1ccc([N+](=O)[O-])cc1NC(=S)NC(C)=O | -10 | -9% | 0 | 2% | -2%
COc1ccc(-c2cc(-c3cccs3)nc(OC)c2C#N)cc1OC | -15 | 82% | 1 | -9% | 18µM*
CSc1ccc(/C=N/NC(=O)c2cccc(O)c2)cc1 | -10 | -40% | -6 | 2.2µM* | ?
O=C(N/N=C/c1ccc(O)cc1)c1[nH]c2ccc(Br)cc2c1-c1ccccc1 | 5 | 3% | -1 | ? | -3%
C=CCn1c(P(=O)(O)c2ccccc2)nc2ccccc21 | 14 | -23% | 2 | 2% | -5%
Cc1cccc(NC(=S)c2nc3ccccc3s2)c1 | -6 | 1.1µM* | 0 | 5µM* | ?
O=C(O)CNc1nc(-c2ccccc2)nc2c1oc1ccccc12 | -14 | 11% | 11 | -1% | 3%
Cc1cc(C)n(-c2nnc(SCC(=O)NC3CCCC3)c3ccccc23)n1 | 0 | 42% | 0 | -10% | 16µM*
O=c1c2c3c(sc2[nH]c(=S)n1Cc1ccco1)CCC3 | -4 | ? | -2 | ? | -6%
Cc1cc(Cl)c(S(=O)(=O)N2CCN(c3cccc(C)c3C)CC2)cc1OCC(N)=O | -19 | 3% | 0 | -2% | ?
Cc1ccc(Cn2cccc2C2=NC(C)CO2)cc1 (stereo not given) | 1 | 18µM* | -2 | -7% | -1%
CC(=O)Nc1ccc(S(=O)(=O)NC2C3(C)CCC(C3)C2(C)C)cc1 (stereo not given) | 6 | ? | 0 | -9% | -12%
Cc1ccc(/C=N/NC(=O)c2c(C)nc3ccc(Br)cn23)cc1 | 1 | 7.1µM* | 0 | ? | -4%
SMILES | TSHR antag | RORgamma inh | Coupling enz | Gal4-VP16 FLuc | ELG1 DNA repair
O=C(N/N=C/c1ccc[nH]1)c1ccc(Cl)cc1 | 7 | 3.2µM* | 2 | 10µM* | ?
COc1cc2oc(=O)cc(-c3ccc(-c4ccc(NC(C)=O)cc4)cc3)c2c(OC)c1OC | · | 3% | 0 | -4% | ·
Cc1ccc(C)c(S(=O)(=O)N2CCN(C(=O)Cc3ccc(S(=O)(=O)N4CCOCC4)s3)CC2)c1 | -10 | · | · | · | ?
CCc1nc(N2CCCCC2C)c2oc3ccccc3c2n1 (stereo not given) | · | 18µM* | 3 | ? | ·
NC(N)=NCCC[C@H](N)C(=O)N1CCC[C@H]1C(=O)N1CCC[C@H]1C(=O)NCC(=O)N[C@@H](Cc1ccccc1)C(=O)N[C@@H](CO)C(=O)N1CCC[C@H]1C(=O)N[C@@H](Cc1ccccc1)C(=O)O | · | 6% | 1 | -1% | ·
CCCn1c(=O)c(C(=O)OCC)c(O)c2cc(Br)ccc21 | 5 | 7% | -5 | -4% | -10%
CCOC(=O)Cc1cc(=O)n2[nH]cc(-c3cccc(Br)c3)c2n1 | -7 | 13µM* | 11 | ? | ?
NC(=O)c1nsc(C(=O)N(Cc2ccc(F)cc2)C(C(=O)NCC2CCCO2)c2ccc(O)cc2)c1N (stereo not given) | -8 | ? | 0 | 3% | -7%
O=C(NCc1cn(-c2ccccc2)nc1-c1ccccc1)c1ccc([N+](=O)[O-])cc1 | -10 | ? | -3 | 7.1µM* | ?
Cc1ccc(C(=O)N/N=C/c2cn(Cc3ccccc3)c3ccccc23)cn1 | -12 | ? | 0 | ? | 6.5µM*
Cc1ccc(Oc2nc(CN3CCOCC3)nc3sc4c(c23)CCC(C)C4)cc1 (stereo not given) | -3 | ? | 10 | ? | 26µM*
C/C(Cn1nnc([N+](=O)[O-])n1)=N\NC(=O)c1ccccc1O | 25 | 5.6µM* | -35* | ? | ?
CCc1n[nH]c(=S)n1/N=C/C(C)=C\c1ccccc1 | 3 | 7.1µM* | 8 | 5.6µM* | -15%
COC(=O)c1c(NC(=O)c2ccoc2C)sc(C)c1C | 5 | -1% | · | -7% | 9%
Cc1ccc(CNC(=O)C2CCCN(S(=O)(=O)c3cccc4nonc34)C2)cc1 (stereo not given) | 34 | -20% | 1 | 3% | 0%
COc1cccc(/C=N/n2cnc3cc(C)c(C)cc32)c1OC | -8 | ? | -1 | -26% | ?
COc1cc(NS(C)(=O)=O)ccc1Nc1c2ccccc2nc2ccccc12 | 6 | 20µM* | · | 1% | ?
Cc1cccc(NC(=O)Nc2cccc(C)n2)n1 | 1 | ? | -2 | 27% | ?
C[C@H]1COC(=O)[C@H]2CCCN2C(=O)[C@@H](C)COC(=O)[C@H]2CCCN2C1=O | · | -11%[10 µM] | 1 | -3%[10 µM] | ·
CCOC(=O)C1=C(C)NC(C)=C(C(=O)OCC)C1c1ccccc1C=CC(=O)OC(C)(C)C | · | 3%[10 µM] | · | ? | ·
O=[N+]([O-])c1c(C(Cl)Cl)nn(-c2ccccc2)c1N1CCCC1 | 3 | 7.1µM* | 9 | ? | -1%
Cc1ccsc1C(=O)Nc1nc2ccccc2[nH]1 | -4 | 2µM* | 0 | 7.1µM* | ?
O=C(N/N=C\C=C\c1ccco1)c1cc(-c2ccc3ccccc3c2)n[nH]1 | -6 | 2.2µM* | -1 | 1µM* | ?
Cc1ccccc1C(=O)N(Cc1nc2ccccc2c(=O)[nH]1)C1CCCC1 | -1 | ? | 1 | -1% | ?
COc1ccc(Br)cc1C(=O)Nc1cccc2ncccc12 | -7 | -1% | 0 | -4% | 1%
COC(=O)[C@@]1(Cc2ccc(OC)cc2)[C@@H]2[C@@H](CC(=O)[C@H]2CC(=O)C(=O)N(C)C)CN1C(=O)c1ccccc1 | -2 | ? | -1 | 4% | 3%
O=C1N/C(=N\N=C\c2cccs2)SC1Cc1cccc(Cl)c1Cl (stereo not given) | 23 | 0.32µM* | 1 | 0.22µM* | ?
Cc1cc2c(OCC(CNC(C)(C)C)OC(=O)c3ccccc3)cccc2[nH]1 (stereo not given) | · | -12%[10 µM] | · | -27% | ·
